Source: PubChem (National Center for Advancing Translational Sciences (NCATS))
Giardia FBPA inh: qHTS Assay for Inhibitors of Fructose-1,6-bisphosphate Aldolase from Giardia Lamblia | actives 0.71% (n = 290,000) | Potency, µM (highest dose often 59.6 µM), for inactives: at the top dose activity, negative = inhibition, actives largely listed as inhibitors | purified Giardia FBPA | A8B2U2 | AID 2451, 2010; further: potency means the concentration at half of the fitted maximal effect; on the % scale 0 is the no-effect control and ±100 the full control effect; nearly all actives have a fitted effect of over 55% in size
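Giardia FBPA (40 nM reagent) was preincubated 10 min at RT with compound (up to 57.5 uM final), then substrate plus GAPDH/TPI/NAD/arsenate coupling system with diaphorase/resazurin was added; resorufin fluorescence (525/598 nm) was read after 20 min.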
Shiga inhibitor: A qHTS for Small Molecule Inhibitors of Shiga Toxin | Vero cells, Shiga toxin protein synthesis inhibition reporter | inhibition, % at 38.7 µM | actives 9.2% (n = 290,000) | AID 2315, 2010; in the data active means inhibition mostly above about 28%, no sharp cut-off; inactive means mostly below about 43%; further: 0% is about no effect
Sm TGR inh: qHTS Assay for the Inhibitors of Schistosoma Mansoni Peroxiredoxins; purified TGR, DTNB reduction, TNB absorbance 405 nm; Potency, µM (highest dose often 114 µM), without a hit: top-dose activity change, negative = inhibition, most hits filed as inhibitors; actives 3% (n = 360,000); AID 485364, 2010; further: potency means the concentration at half of the fitted maximal effect; on the % scale 0 is the no-effect control and ±100 the full control effect; nearly all actives have a fitted effect of over 60% in size
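First, TGR (20 nM dispensed) and NADPH were mixed with compound. Second, a 15 min room-temperature incubation followed. Third, further NADPH and then DTNB were added to start the reaction. Finally, TNB absorbance was monitored kinetically.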
Tb PYK inh: qHTS of Trypanosoma Brucei Inhibitors | pyruvate kinase (Trypanosoma brucei), Q57TT1 | AID 624173, 2012 | Potency, µM (series often up to 76.8 µM), without a hit: at the highest dose activity, negative = inhibition, actives largely listed as inhibitors | TbPYK enzyme, Kinase-Glo Plus ATP luminescence, 45 min | actives 0.12% (n = 410,000); further: potency means the concentration at half of the fitted maximal effect; on the % scale 0 is the no-effect control and ±100 the full control effect; nearly all actives have a fitted effect of over 50% in size
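T. brucei PYK with substrate was exposed to pin-transferred compounds across a concentration series, then started with 130 uM ADP (final). After 45 min at room temperature, Kinase-Glo Plus luminescence was read, normalized and curve-fitted.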
Cycloheximide cs: Cycloheximide Counterscreen for Small Molecule Inhibitors of Shiga Toxin. cell reporter, cycloheximide protein synthesis inhibition counterscreen. max response, %. AID 2314, 2010. actives 12% (n = 300,000); in the data active means max response mostly above about 13%, no sharp cut-off; inactive means mostly below about 14%; further: read at 38.3 µM for the half of the compounds with a filed dose; 0% is about no effect
LmPK inhibitor: qHTS Assay for Inhibitors of Leishmania Mexicana Pyruvate Kinase (LmPK); Q27686; purified LmPK, Kinase-Glo ATP luminescence, 1 h; Potency, µM (series often up to 57.5 µM), for the others: at the highest dose activity change, negative = inhibition, most hits filed as inhibitors; actives 0.37% (n = 290,000); AID 1721, 2009; further: potency means the concentration at half of the fitted maximal effect; on the % scale 0 is the no-effect control and ±100 the full control effect
Target sequence (Q27686 whole entry, looked up): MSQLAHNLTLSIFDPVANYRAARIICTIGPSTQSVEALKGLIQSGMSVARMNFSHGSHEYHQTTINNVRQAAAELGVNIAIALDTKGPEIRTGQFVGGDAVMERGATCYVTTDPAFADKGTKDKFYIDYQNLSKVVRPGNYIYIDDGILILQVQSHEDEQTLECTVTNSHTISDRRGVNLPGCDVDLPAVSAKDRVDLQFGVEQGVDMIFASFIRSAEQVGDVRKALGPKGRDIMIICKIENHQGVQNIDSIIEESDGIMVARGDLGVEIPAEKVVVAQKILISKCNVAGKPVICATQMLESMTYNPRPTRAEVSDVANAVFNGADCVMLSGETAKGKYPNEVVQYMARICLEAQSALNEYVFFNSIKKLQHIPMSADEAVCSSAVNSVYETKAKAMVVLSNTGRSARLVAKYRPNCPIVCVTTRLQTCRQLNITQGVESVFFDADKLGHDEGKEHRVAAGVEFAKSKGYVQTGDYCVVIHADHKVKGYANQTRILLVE
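ATP generated from ADP (0.1 mM) and PEP (0.5 mM) by 0.1 nM LmPK over 1 h at room temperature (pH 7.2 imidazole buffer) was detected by coupled luciferase luminescence. Values were normalized to uninhibited and no-enzyme wells.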
* = called active by the depositor; ? = inconclusive; . = no result shown; [ ] = remark or other dose. This excerpt belongs to a sample that is enriched for hits. Unless noted, the call rests on the fitted dose curve; in most records, active means well fitted curve in the direction sought with a large enough effect; inconclusive means small, poorly fitted or top-dose-only effect, or another doubt; inactive means no such curve, though single readings can be large; an effect the other way counts as inactive or inconclusive.

SMILES | Giardia FBPA inh | Shiga inhibitor | Sm TGR inh | Tb PYK inh | Cycloheximide cs | LmPK inhibitor
COc1ccccc1CCNC(=O)C(=O)NCC1OCCN1S(=O)(=O)c1cccs1 (stereo not drawn) | . | 25* | 0% | 4% | 34* | -10%
CCC[C@@H]1O[C@@H]2C[C@@H]3[C@H]4CCC5=CC(=O)C=C[C@@]5(C)[C@H]4[C@H](O)C[C@@]3(C)[C@@]2(C(=O)CO)O1 | 1%[21.7 µM] | . | . | 3% | . | .
CC(C)N(C)CCOC(=O)c1ccc2c(c1)OCCO2 | 1% | 47 | -1% | -11% | 16* | -8%
Cc1ccc(N(CC2CO2)S(=O)(=O)c2ccc(C)cc2)cc1 (stereo not drawn) | 1% | -4 | ? | -4% | -1 | 6%
CC(Oc1cc2oc(=O)c3c(c2cc1Cl)CCCC3)C(=O)NCCN1CCOCC1 (stereo not drawn) | 1% | -14 | 1% | -24% | -3 | 0%
C=CCC(NCc1ccccc1)c1ccco1 (stereo not drawn) | 10% | -8 | -8% | 1% | -4 | 3%
O=S(=O)(c1ccc(F)cc1)c1nc(-c2ccc(F)cc2)oc1NCCN1CCOCC1 | 2% | -21 | -35% | 1% | 1 | -3%
Cc1occc1C(=O)NNC(=S)NC(=O)COc1ccc(Cl)cc1Cl | . | 42 | ? | -24% | 26* | -4%
COc1ccc(NC(=O)c2ccc(C)o2)c([N+](=O)[O-])c1 | 3% | 39 | -1% | -6% | 22* | -14%
Cc1occc1C(=O)NNC(=O)COc1ccc(Br)cc1Br | 0% | 50* | 3% | 0% | 14 | -5%
COc1ccc(Cl)cc1/C=C/c1ccc2cccc(O)c2n1 | 22% | 73* | 1% | -1% | 46* | 1%
Cc1ccc(NC(=O)N2CCC(N3CCN(Cc4ccccc4)C(=O)C3=O)CC2)cc1Cl | . | . | -3% | -2% | . | .
Cc1ccc(-c2cn3nc(C)c(C)nc3n2)cc1 | -10% | 32* | ? | -12% | 24* | ?
COc1ccc2c(c1OC)C(=O)N1N=C(c3ccc(Cl)cc3)CC21 (stereo not drawn) | 5% | 8 | -1% | -5% | 13* | 0%
Cc1c(Br)c([N+](=O)[O-])nn1CC(=O)Nc1sc2c(c1C(=O)OC(C)C)CCCC2 | 8% | 123* | 6% | -5% | 44 | 4%
S=C(Nc1ccc(Cl)cc1)N1CCCC1 | -7% | 36 | 3% | -5% | 30* | -7%
O=C(NCC1CCCC(CNC(=O)Nc2ccc(Cl)cn2)C1)Nc1ccc(Cl)cn1 (stereo not drawn) | 0% | 37 | -4% | 6% | 9 | -6%
Cc1ccc(-n2ncc(C(=O)N3CCN(c4cccc(C)c4C)CC3)c2C2CCNCC2)c(C)c1 | . | . | 5% | -7% | . | .
Cc1cc(C)cc(OCCCOc2cccc3cccnc23)c1 | -4% | -16 | 0% | 0% | 5 | 3%
Cc1c(CCC(=O)NCCCN2CCCC2=O)c(=O)oc2c(C)c(O)ccc12 | 10% | 0 | -21% | 1% | -1 | -1%
COc1ccccc1Cn1ccn(CC(=O)Nc2c(C)cc(C)cc2C)c(=O)c1=O | . | . | 1% | 4% | . | .
C=C(C(=O)c1ccccc1)C(C)C(=C)C(=O)c1ccccc1 | 15% | 17 | -8% | -6% | 38* | -3%
COc1cc(CCN=Cc2cc(Cl)cc(Cl)c2O)c([N+](=O)[O-])cc1OC | . | . | . | -1% | . | .
COc1ccc(NC(=O)n2ncc3cc(Cl)ccc32)cc1OC | -10% | 56* | -29% | -18% | 47* | 5%
CCOC(=S)SSC(=S)OCC | . | . | . | -23% | . | .
SMILES | Giardia FBPA inh | Shiga inhibitor | Sm TGR inh | Tb PYK inh | Cycloheximide cs | LmPK inhibitor
O=[N+]([O-])c1ccc2c(c1)-c1ccccc1C2O (stereo not drawn) | . | . | . | 16µM* | . | .
Cc1[nH]c2ccc(C(=O)N3CCCCC3)cc2c1C | 1% | 107* | -7% | -2% | 39* | -5%
CC(=O)Nc1ccc2c(c1)n(C)c(=O)n2C | -5% | 11 | 1% | 1% | 1 | 1%
O=C1CC(Nc2ccc(N3CCOCC3)cc2)C(=O)N1C1CCCCC1 (stereo not drawn) | -8% | -1 | 40µM* | -18% | -3 | -5%
Clc1ccc2nnnc(-c3ccccc3)c2c1 | 7% | 98* | 1% | -2% | 52* | -3%
O=C1C(=O)N(c2ccccc2)C(c2ccccc2[N+](=O)[O-])/C1=C(\O)c1ccccc1 (stereo not drawn) | -23% | 24 | -2% | -4% | 23 | -11%
O=C1C=C(Nc2ccccc2)CC(c2ccccc2)C1 (stereo not drawn) | 4% | 22 | -5% | 0% | 3 | 1%
O=S(=O)(c1ccccc1)c1nc(-c2ccco2)oc1N1CCCCC1 | 13% | -4 | 45µM* | 7% | -5 | -7%
CCN1CCN(C(=O)C2c3cc(OC)c(OC)cc3C(=O)N(C)C2c2ccc(SC)cc2)CC1 (stereo not drawn) | 1% | 6 | 0% | -9% | -1 | 0%
Cc1cc(=O)oc2cc(OCc3ccccc3)ccc12 | -2% | 87* | -11% | 2% | 61* | -3%
Cc1ccc(/C=N/NC(=S)N2CCOCC2)cc1 | 23% | 83* | ? | -24% | 57* | -3%
O=C(N/N=C1/C[C@@H](O)[C@@H](O)[C@@H]2[C@@H]3C(=O)N(Cc4ccc5c(c4)OCO5)C(=O)[C@H]3CC[C@@H]12)OCc1ccccc1 | 0%[12.9 µM] | . | . | . | . | .
COc1ccc(C)cc1NS(=O)(=O)c1c(C(=O)N2CCCCCC2)c(C)n(C)c1C | . | . | 5.6µM* | 3% | . | .
COc1ccc2ccc(O)c(CN3CC=C(c4ccccc4)CC3)c2c1 | -10% | -4 | 8.9µM* | 2% | 12 | 0%
Clc1cccc(CSc2nncn3c2cc2sccc23)c1 | . | . | 1% | -5% | . | .
COc1ccc(CCNC(=O)Cn2c(=O)nc(-c3ccccc3)c3cc(Cl)ccc32)cc1OC | . | . | -1% | -17% | . | .
CC(=O)c1ccc(NC(=S)N2C(C)CCCC2C)cc1 (stereo not drawn) | -1% | -14 | 35µM* | . | -4 | 0%
O=C(Nc1cccc(F)c1)N1CC[C@@]2(CCCN(S(=O)(=O)c3ccccc3)C2)C1 | -4% | . | . | 6% | . | .
COc1ccc(NC2CC(=O)N(C(C)C)C2=O)cc1 (stereo not drawn) | ? | 23 | 7.9µM* | -10% | 8 | -3%
CCCC1CC(=O)OC1(C)C(=O)CSc1n[nH]c(-c2ccccc2)n1 (stereo not drawn) | -15% | 66* | ? | . | 21 | 2%
Fc1ccc(CNc2ccc(CNc3ncn[nH]3)cc2)cc1 | 0% | 26 | 0% | 0% | 22* | -15%
O=C(N/N=C/c1cc2ccccc2[nH]1)c1ccccc1Cl | -15% | 39 | -4% | -5% | 16* | 11%
COc1ccc(Cl)cc1NC(=O)c1c(NCc2cccs2)sc2c1CCC(C)C2 (stereo not drawn) | . | . | -7% | -8% | . | .
